# Laboratory results from PubChem BioAssay (NCATS).
# Active and inactive are the calls of the source. The rule behind the calls is not given here.
# Experiment: qHTS assay for small molecule activators of the human pregnane X receptor (PXR) signaling pathway (AID 720659); note: 0% is about no effect
# Settings: DPX-2 HepG2 CYP3A4-luciferase, 24 h; series mostly up to 92.3 µM; activation: at the top concentration
SMILES,activation,outcome
O=C(O)CCCCCCCC(=O)O,23.3% (inactive),
CCCCNC(=O)NS(=O)(=O)c1ccc(C)cc1,,inactive
O=c1[nH]c(=O)n([C@H]2C[C@H](O)[C@@H](CO)O2)cc1Br,8.7% (inactive),
Nc1ncn([C@@H]2O[C@H](CO)[C@@H](O)[C@H]2O)c(=O)n1,,inactive
CC(=O)Nc1nnc(S(N)(=O)=O)s1,6% (inactive),
COc1cc(Cc2cnc(N)nc2N)cc(OC)c1OC,12.8% (inactive),
